# According to PubChem BioAssay AID651812 (National Center for Advancing Translational Sciences (NCATS), 2012):
# Among all 2,100 compounds or so, about 650 (31%) were called active. Another 16% or so got no clear call; they are omitted. Some of the results follow. Unmarked numbers belong to inactive results. Calls come from the whole dose curve; as a rule, active = well fitted inhibition curve with a large enough effect; inconclusive = small, poorly fitted or top-dose-only effect; inactive = flat fitted curve, though single readings scatter.
# Test: qHTS for inhibitors of Vif-A3G interactions: Cherry picks; note: nearly all actives have a fitted effect of over 80% in size; for activity, negative = fluorescence increase: % of control where 0% means no effect
# Conditions: HeLa A3G-eYFP + Vif (tagged APOBEC3G with the HIV-1 protein that degrades it), 24 h; Potency: eYFP fluorescence increase; series mostly up to 36.9 µM; activity, negative = fluorescence increase: at the top concentration
# Summary of the method: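 HeLa cells stably expressing A3G-eYFP and Vif, cultured overnight then exposed to compounds at several concentrations for 24 hours at 37 C, 5% CO2; cellular yellow fluorescence (488 nm ex, 500-530 nm em) imaged on Acumen, MG132 positive control.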
# Potency is the fitted concentration of half-maximal effect.
Compound,"activity, negative = fluorescence increase",Potency
O=C(NCc1ccccc1)C1Cc2c(-c3ccc(Cl)cc3)ccnc2O1 (stereo not drawn),-5.56%,
COc1cc(C(=O)Nc2nnc(Cc3ccccc3)s2)cc(OC)c1OC,-5.09%,
CSc1nc2ccccc2cc1/C=C(\C#N)c1ccccc1,-8.54%,
O=C(O)c1cc(-c2ccc(/C=C3/SC(=S)N(Cc4ccccc4)C3=O)o2)ccc1Cl,,18.4 µM (active)
CCOc1cc(Br)cc(/C=C2\SC(=Nc3ccccc3)NC2=O)c1O,-2.38%,
COc1ccc(NC(=O)C2(C)Cc3c(-c4cccc(C(N)=O)c4)ccnc3O2)cn1 (stereo not drawn),-3.43%,
CC1(C(=O)Nc2ccc3c(c2)OCO3)Cc2c(-c3ccccc3)ccnc2O1 (stereo not drawn),1.09%,
C/C(CCC(C)C)=N\NC(=S)NCc1ccccc1,4.1% [at 46.1 µM],
COc1ccc(NC(=O)CSc2ccc3c4c(cccc24)C(=O)c2ccccc2-3)cc1,,7.31 µM (active)
CCOC(=O)CCc1ccc(NC(=O)/C=C/c2ccc([N+](=O)[O-])o2)cc1,,23.1 µM (active)
CCCC1=[N+](CC(=O)c2ccc(Br)cc2)CCn2cccc21,-10.6% [at 46.1 µM],
COc1ccc(OC)c(C2CC(=O)c3c([nH]c(C(=O)OCC4CCCO4)c3C)C2)c1 (stereo not drawn),-7.09%,
Cc1nnc(SCC(=O)NCc2ccccc2F)c2nn(-c3ccc(Cl)cc3)c(C)c12,-23.7% [at 46.1 µM],
CN(C)c1ccc(/C=C/c2ccnc3ccccc23)cc1O,,18.4 µM (active)
O=C(NCc1ccc2c(c1)OCO2)c1cc([N+](=O)[O-])ccc1N1CCOCC1,-3.98%,
CC(=O)Nc1ccc2nc(NC(=O)c3ccc([N+](=O)[O-])o3)sc2c1,1.09%,
CC(=O)c1cccc(-c2ccnc3c2CC(C(=O)NCc2ccco2)O3)c1 (stereo not drawn),-11.6%,
Cc1nc2c3ccccc3n(Cc3ccccc3F)c2s1,5.45%,
CCCn1c(CN2CCN(C(=O)OCC)CC2)nc2cc(NC(=O)C(C)C)ccc21,0.103%,
CN(C)c1ccc(/C=C/c2ccnc3ccccc23)cc1C=O,-27.4% [at 46.1 µM],
Cc1c(C(=O)N/N=C/C(C)C)[nH]c2c([N+](=O)[O-])cccc12,-0.808%,
COc1ccc(NC(=O)C2Cc3c(-c4cccc(C(C)=O)c4)ccnc3O2)cc1 (stereo not drawn),-8.31%,
CCN(CC)c1ccc2c(cc1=O)[C@@H](NC)CCc1cc(OC)c(OC)c(OC)c1-2,-19.2%,

Compound,"activity, negative = fluorescence increase",Potency
COc1cc(-c2noc(C)c2/C=C/c2ccc(OC(C)=O)cc2)cc(OC)c1OC,-1.58%,
CCC1=Nc2cc(C(=O)NCc3cccnc3)ccc2Sc2ccc(C)cc21,-8.44%,
CCOc1cccc(-n2nnnc2-c2ccc(OC)cc2)c1,-8.47%,
CN(C)c1ccc(/C=C/c2ccnc3c(Cl)cccc23)cc1,,23.1 µM (active)
Cc1cc(C)n(-c2nc3c(c(=O)[nH]c(=O)n3C)n2CC(O)COc2ccc(Cl)cc2Cl)n1 (stereo not drawn),-7.25%,
Cc1ccc2[nH]c(C(=O)NN=C3CCCCC3)c(-c3ccccc3)c2c1,0.458%,
COC(=O)[C@@]1(Cc2ccccc2)[C@@H]2C(=CC(=O)[C@H]2CC(=O)C(=O)N(C)C)CN1C(=O)c1ccccc1,0.342%,
COc1ccccc1-c1cc(NC=O)c2ncc(-c3cccc(C(=O)N(C)C)c3)n2c1,-7.96%,
Cc1ccc2nc3c(cc(S(=O)(=O)c4ccccc4)c(=N)n3Cc3ccco3)c(=O)n2c1,,29.1 µM (active)
Cc1cc(SCC(=O)c2cccs2)nc2ccccc12,-1.59% [at 46.1 µM],
Cc1cc(N2CCN(Cc3cn(C)nc3-c3ccccc3F)CC2)cc(C)n1,-6.76%,
CCOC(=O)c1ccc(NC(=O)Cn2ncc(Cl)c(Cl)c2=O)cc1,0.447%,
CC(=O)n1cc(/C=N/NC(=O)c2sc(C)nc2C)c2ccccc21,-0.408%,
Cn1c(=O)c(N)c2c3c(c(Br)ccc31)C(=O)c1ccccc1-2,,2.91 µM (active)
CC(=O)Nc1sc(/C(C#N)=C\c2cccc(Cl)c2)nc1-c1ccc(C)cc1,,8.2 µM (active)
C=CCNC(=S)N/N=C/c1ccc(C)cc1C,7.22% [at 46.1 µM],
Cc1ccc(-c2csc(NC3OC(=O)c4ccccc43)n2)cc1 (stereo not drawn),1.91%,
COc1ccccc1-c1cc(NC=O)c2ncc(-c3ccc(S(C)(=O)=O)cc3)n2c1,-10%,
CCN(CC)c1ccc(/C=C/c2ccccn2)cc1,,14.6 µM (active)
O=C(NCc1ccccc1)C1Cc2c(-c3cccc(F)c3)ccnc2O1 (stereo not drawn),-18%,
COc1ccc(C2=NOC(C(=O)NCc3ccc(F)cc3)C2)cc1 (stereo not drawn),-7.76%,
CCCCN1C(=O)c2cccc3cc(O)cc(c23)C1=O,,16.4 µM (active)
C=CCSc1nc2sc3c(c2c(=O)n1CC)CCC3,1.48% [at 46.1 µM],

Compound,"activity, negative = fluorescence increase",Potency
COc1ccc(Cn2c(C)nc3c(c2=O)c2nc4ccccc4nc2n3Cc2ccco2)cc1,,5.8 µM (active)
CCN(CC)c1ccc(/C=C2\C(=N)N3N=C(CC(=O)N4CCOCC4)SC3=NC2=O)cc1,,0.177 µM (active)
COc1cc(N2CCCC2)c(OC)cc1/C=C(/C#N)c1ccc(Br)cc1,,8.2 µM (active)
COc1ccc2c(C)cc(SCC(=O)N3CCOCC3)nc2c1,,18.4 µM (active)
CCOC(=O)c1c(C)sc(-c2c(-c3ccccc3)[nH]c3[nH]c(=O)[nH]c(=O)c23)c1O,,7.31 µM (active)
Cc1ccc(-c2ccc(/C=N/NC(N)=S)o2)cc1,10.9% [at 46.1 µM],
CCOc1ccc(S(=O)(=O)N(CC(=O)N/N=C/c2ccc(-c3ccc([N+](=O)[O-])cc3)o2)c2ccccc2)cc1,-6.11%,
O=C1c2ccccc2C(=O)c2cc(N3CCCCC3)ccc21,,7.9 µM (active)
Cc1ccc(C)c(C2NC(=O)c3ccccc3N2)c1 (stereo not drawn),-8.21%,
COc1ccc(NC(=O)C2(C)Cc3c(-c4ccc5c(c4)OCO5)ccnc3O2)cn1 (stereo not drawn),-0.638%,
Cn1cccc1/C=C1\CC(C(C)(C)C)C/C(=C\c2cccn2C)C1=O (stereo not drawn),,7.31 µM (active)
CC(=O)Nc1ccc(S(=O)(=O)Nc2nc3ccccc3nc2Nc2ccc3ccccc3c2)cc1,-25.1% [at 46.1 µM],
Nc1c(C(=O)Nc2ccc(S(=O)(=O)N3CCCC3)cc2)sc2nc3ccc(OC(F)(F)F)cc3cc12,,20.6 µM (active)
Nc1ccccc1C=C1Cc2ccccc2C1=O,,16.4 µM (active)
COc1cc(C2C3=C(COC3=O)Oc3cc4c(cc32)OCO4)ccc1OC(C)=O (stereo not drawn),-0.554%,
COc1cccc(NC(=O)Nc2nc(-c3ccc(OC)c(OC)c3)cs2)c1,1.93%,
CCOc1ccc(-n2nnnc2SCC(=O)c2ccccc2)cc1,-0.934%,
CCCn1c(SCC(=O)Nc2ccccc2OC)nnc1-c1ccco1,-6.38%,
N#CC1=C(N)Oc2ccc3ccccc3c2C1c1cccnc1 (stereo not drawn),-12.2%,
Cc1coc(NC(=O)CSc2nc(-c3ccncc3)cc(C(F)(F)F)c2C#N)n1,,14.6 µM (active)
CN1C(=O)/C(=C/c2ccccc2OCc2ccc(F)cc2)N(C)C1=S,,23.1 µM (active)
COc1cc(/C=C2\SC(=S)N(NC(=O)c3ccc(O)c(OC)c3)C2=O)ccc1O,,13 µM (active)
